In PubChem BioAssay (NCATS):
Inconclusive results are not listed. Activity calls are given as the source filed them. Unless noted, calls follow the shape of the dose curve; as a rule, active = well fitted curve in the direction sought with a large enough effect; inconclusive = small, poorly fitted or top-dose-only effect, or another doubt; inactive = no such curve, though single readings can be large; an effect the other way counts as inactive or inconclusive.

Legend:
[1] = molecular target: Lysosomal acid glucosylceramidase (Homo sapiens) (UniProt P04062); assay: Glucocerebrosidase-p2 (AID 348; in the data active = potency below about 10 µM; also: potency is read from the fitted curve at half-maximal effect); conditions: purified GBA, blue fluorogenic substrate, 40 min
Outline: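 Compounds titrated from 0.6 nM upwards against 0.2 nM enzyme in pH 5.9 citric acid/KH2PO4, taurocholate, tween-20; blue fluorogenic substrate 80 uM, 40 min room temperature, stopped and read Ex 365/Em 440 for AC50.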

[2] = AP1 Signaling Pathway (AID 357; active = well fitted curve in either direction with a large enough effect, not every such curve was filed as active;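 also: ME-180 reporter cells stimulated with EGF at its EC50 level; % is scaled to controls: 0 for no effect and ±100 for the full control effect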); conditions: ME-180 AP-1-bla reporter, EGF-induced, beta-lactamase ratio, 5 h; at 7.69 µM (top of the series) unless noted
Outline: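 AP-1-bla ME-180 cells, Opti-MEM + 0.5% dialyzed FBS, plated overnight 37 °C. Cpd titration + EC50 EGF, 5 h 37 °C. CCF4 2.5 h RT; ex 405, em 460/530 ratio → %activity, AC50.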

[3] = NFAT Signaling Pathway (AID 444; active = well fitted curve in either direction with a large enough effect, not every such curve was filed as active;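 also: carbachol stimulus at about its EC50 of 1 µM final; % is scaled to controls: 0 for no effect and ±100 for the full control effect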); conditions: Jurkat NFAT-bla M1, carbachol, beta-lactamase ratio, 5 h; at 7.69 µM (top of the series) unless noted
Outline: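 Jurkat cells carrying an NFAT-driven β-lactamase reporter and co-transfected muscarinic M1 receptor were treated with compound plus carbachol (1 uM final, an EC50 level) for 5 h at 37 °C. CCF4 loading followed for 1 h at RT; 460/530 nm ratio gave %activity.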

[4] = Stat Signaling Pathway (AID 446; active = well fitted curve in either direction with a large enough effect, not every such curve was filed as active;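 also: ME-180 cervical cancer cells given 40 pM IL-6 alongside compound; SIE-controlled beta-lactamase reporter measured as 460/530 nm FRET emission ratio; % is scaled to controls: 0 for no effect and ±100 for the full control effect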)
Outline: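 Screening format detects activators and inhibitors alike: ME-180 SIE-bla cells stimulated at 40 pM IL-6 for 5 hrs with compound, then dual-emission beta-lactamase read at 405 nm excitation.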

[5] = molecular target: Glucocorticoid receptor (Homo sapiens) (UniProt P04150); assay: GR-GFP Redistribution (AID 450;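 active = compounds whose dose series gives a full or clear partial fitted curve of increased nuclear translocation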; also: potency is read from the fitted curve at half-maximal effect); conditions: U2OS GR-GFP nuclear translocation, laser cytometry, 2 h
[6] = molecular target: Glucocorticoid receptor (Homo sapiens) (UniProt P04150); assay: GR-EFC Redistribution (AID 451; calls by dose curve; also: potency is read from the fitted curve at half-maximal effect); conditions: CHO-K1 GR-EFC translocation, beta-gal luminescence, 2 h
Outline: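 CHO-K1 cells stably expressing nuclear-localized β-gal enzyme acceptor and GR fused C-terminally to the enzyme donor fragment; ligand-driven nuclear translocation restores β-gal by complementation. Compounds titrated up to 46 uM final, 2 h at 37 °C; luminescence read.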

[7] = molecular target: Mitogen-activated protein kinase 10 (Mus musculus) (UniProt Q61831); assay: JNK3 AlphaScreen Assay (AID 530; active = well fitted curve in either direction with a large enough effect, not every such curve was filed as active;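 also: kinase came from lysate of stimulated human HepG2 cells; signal reports phosphorylation of biotinylated GST-cJun 1-79 at Ser73 with 10 µM ATP; % is scaled to controls: 0 for no effect and ±100 for the full control effect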)
Outline: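 JNK3 came from HepG2 lysates pre-activated with IL-1beta and TNF-alpha and phosphorylated biotinylated GST-cJun (1-79) at 10 uM ATP, pH 7.6, room temperature. Compounds were titrated. AlphaScreen signal used anti-phospho-cJun (Ser73) antibody.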

[8] = molecular target: 3',5'-cyclic-AMP phosphodiesterase 4B (Homo sapiens) (UniProt Q07343); assay: qHTS Assay for Inhibitors of PDE-IV (AID 607; active = well fitted activation curve with a large enough effect in the main read-out, with a control signal flat, not every such curve was filed as active; also: % of control where 0% means no effect)
Outline: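 The readout is membrane depolarisation from a cAMP-sensing CNG channel, detected with a potential dye at ex 535/em 590. Cells were HEK293-derived (endogenous PDE-IV) at 1000 cells/well, titrated up to 22.9 uM final.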

[9] = molecular target: Dual specificity protein kinase CLK4 (Homo sapiens) (UniProt Q9HAZ1); assay: qHTS Assay for Inhibitors of CDC-like Kinase 4 (Kinase-Glo Assay) (AID 1770); also: nearly all actives have a fitted effect of over 65% in size; also: potency is read from the fitted curve at half-maximal effect
Outline: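 Inhibition was judged from remaining ATP, measured by Ultra-Glo luciferase bioluminescence after Clk4 (25 nM) had acted on RS peptide at 1 uM ATP for 4.5 hours, room temperature.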

[10] = molecular target: Dual specificity protein kinase CLK4 (Homo sapiens) (UniProt Q9HAZ1); assay: qHTS Assay for Inhibitors of CDC-like Kinase 4 (ADP-Glo Assay) (AID 1771); also: nearly all actives have a fitted effect of over 70% in size; also: potency is read from the fitted curve at half-maximal effect
Outline: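 Clk4 (25 nM) was incubated 1 hr at room temperature with 100 uM RS repeat peptide and 1 uM ATP in buffer with 2 mM MgCl2, 0.5 mM EGTA, 2.5 mM DTT. ADP formed was quantified by ADP-Glo luminescence.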

[11] = molecular target: Ubiquitin carboxyl-terminal hydrolase 1 (Homo sapiens) (UniProt O94782); assay: Inhibitors of USP1/UAF1: Pilot qHTS (AID 504865); also: nearly all actives have a fitted effect of over 35% in size; also: potency is read from the fitted curve at half-maximal effect
Outline: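 Kinetic fluorescence assay: 1nM USP1/UAF1, 15 min compound preincubation, then 150nM Ub-Rho; 480/540 nm.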

[12] = molecular target: Cytochrome P450 1A2 (Homo sapiens) (UniProt P05177); assay: p450-cyp1a2 (AID 410; calls by dose curve; also: potency is read from the fitted curve at half-maximal effect)
Outline: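 Human CYP1A2 (20nM) demethylated Luciferin-ME at its Km (100uM) in 100mM KPO4. After 10 min compound preincubation, NADPH regeneration ran the reaction 60 min at room temperature. Luciferin was read by luminescence, normalized to 57 uM furafylline.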

[13] = molecular target: Cytochrome P450 3A4 (Homo sapiens) (UniProt P08684); assay: qHTS Assay for Activators of Cytochrome P450 3A4 (AID 885); also: nearly all actives have a fitted effect of over 65% in size
Outline: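 Steps: enzyme/substrate mix dispensed; compound added, 10 min RT; NADPH regeneration solution added, 60 min RT; luciferin detection buffer stops reaction; 20 min later luminescence measured.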

[14] = molecular target: Cytochrome P450 2D6 (Homo sapiens) (UniProt P10635); assay: qHTS Assay for Inhibitors and Substrates of Cytochrome P450 2D6 (AID 891); also: potency is read from the fitted curve at half-maximal effect; nearly all actives have a fitted effect of over 60% in size
Outline: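 Human CYP2D6 (5 nM) with 30 uM Luciferin-ME EGE (at Km) in 100 mM KPO4, compound preincubated 10 min, then NADPH regeneration system for 60 min at room temperature. Luciferin read by luminescence; normalized to 1.43 uM quinidine.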

[15] = molecular target: Cytochrome P450 2C19 (Homo sapiens) (UniProt P33261); assay: qHTS Assay for Inhibitors and Substrates of Cytochrome P450 2C19 (AID 899); also: potency is read from the fitted curve at half-maximal effect; nearly all actives have a fitted effect of over 60% in size
Outline: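 Human CYP2C19 (5nM) with Luciferin-H EGE at 10uM (its KM) in 50mM KPO4 was preincubated with compound for 10 min at 37C. NADPH regeneration started a 60 min 37C reaction. Luciferin was read by luminescence, normalized to 57uM ketoconazole.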

[16] = molecular target: Dual specificity protein kinase CLK4 (Homo sapiens) (UniProt Q9HAZ1); assay: qHTS Assay for Inhibitors of CDC-like Kinase 4 (ADP-FP Assay) (AID 1795); also: nearly all actives have a fitted effect of over 60% in size; also: potency is read from the fitted curve at half-maximal effect
Outline: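 Inhibition of ADP formation by 6.25 nM Clk4 is measured using 1 uM ATP and 100 uM RS repeat peptide over one hour. Produced ADP displaces a fluorescent tracer from antibody, lowering polarization.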

[17] = molecular target: Cytochrome P450 3A4 (Homo sapiens) (UniProt P08684); assay: qHTS Assay for Inhibitors and Substrates of Cytochrome P450 3A4 (AID 884); also: potency is read from the fitted curve at half-maximal effect; nearly all actives have a fitted effect of over 50% in size
Outline: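 20 nM human CYP3A4 with 25 uM Luciferin-PPXE (at KM) in 200 mM KPO4, preincubated 10 min with compound; NADPH regeneration started a 60 min RT reaction. Luciferin detected by luminescence, normalized to 57 uM ketoconazole as full inhibition.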

[18] = qHTS Assay for Identification of Small Molecule Agonists for Hypoxia Response Element Signaling Pathway (AID 914; active = well fitted activation curve with a large enough effect in the signal ratio, with a control signal flat, not every such curve was filed as active; the % refers to the signal ratio; also: potency is read from the fitted curve at half-maximal effect; as to activation: % of control where 0% means no effect); conditions: ME-180 (cervical carcinoma) HRE-bla reporter, beta-lactamase ratio, CoCl2, 17 h; activation: hits give high values
Outline: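 HRE-bla ME-180 cells, overnight plating in Opti-MEM with 0.5% dialyzed FBS; cpd titration + EC50 CoCl2, 17 h, 37 degrees Celsius; CCF4 2.5 h RT; 460/530 nm ratio; AC50.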

Sequence of Cytochrome P450 3A4 (Homo sapiens) (P08684 whole entry, looked up): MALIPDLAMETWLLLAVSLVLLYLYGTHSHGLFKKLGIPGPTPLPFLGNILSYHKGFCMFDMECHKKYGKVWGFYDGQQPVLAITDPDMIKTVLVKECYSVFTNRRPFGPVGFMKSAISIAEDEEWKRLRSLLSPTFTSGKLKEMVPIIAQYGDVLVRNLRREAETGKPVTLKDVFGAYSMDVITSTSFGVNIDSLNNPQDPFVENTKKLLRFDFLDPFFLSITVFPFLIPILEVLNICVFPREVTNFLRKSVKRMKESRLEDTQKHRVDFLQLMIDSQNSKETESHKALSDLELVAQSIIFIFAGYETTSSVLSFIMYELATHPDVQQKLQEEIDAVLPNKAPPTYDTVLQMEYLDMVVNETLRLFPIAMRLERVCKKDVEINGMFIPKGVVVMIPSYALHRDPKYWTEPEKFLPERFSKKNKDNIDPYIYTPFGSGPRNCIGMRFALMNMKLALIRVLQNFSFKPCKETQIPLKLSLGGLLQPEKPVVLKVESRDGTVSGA
Sequence of Ubiquitin carboxyl-terminal hydrolase 1 (Homo sapiens) (O94782 whole entry, looked up): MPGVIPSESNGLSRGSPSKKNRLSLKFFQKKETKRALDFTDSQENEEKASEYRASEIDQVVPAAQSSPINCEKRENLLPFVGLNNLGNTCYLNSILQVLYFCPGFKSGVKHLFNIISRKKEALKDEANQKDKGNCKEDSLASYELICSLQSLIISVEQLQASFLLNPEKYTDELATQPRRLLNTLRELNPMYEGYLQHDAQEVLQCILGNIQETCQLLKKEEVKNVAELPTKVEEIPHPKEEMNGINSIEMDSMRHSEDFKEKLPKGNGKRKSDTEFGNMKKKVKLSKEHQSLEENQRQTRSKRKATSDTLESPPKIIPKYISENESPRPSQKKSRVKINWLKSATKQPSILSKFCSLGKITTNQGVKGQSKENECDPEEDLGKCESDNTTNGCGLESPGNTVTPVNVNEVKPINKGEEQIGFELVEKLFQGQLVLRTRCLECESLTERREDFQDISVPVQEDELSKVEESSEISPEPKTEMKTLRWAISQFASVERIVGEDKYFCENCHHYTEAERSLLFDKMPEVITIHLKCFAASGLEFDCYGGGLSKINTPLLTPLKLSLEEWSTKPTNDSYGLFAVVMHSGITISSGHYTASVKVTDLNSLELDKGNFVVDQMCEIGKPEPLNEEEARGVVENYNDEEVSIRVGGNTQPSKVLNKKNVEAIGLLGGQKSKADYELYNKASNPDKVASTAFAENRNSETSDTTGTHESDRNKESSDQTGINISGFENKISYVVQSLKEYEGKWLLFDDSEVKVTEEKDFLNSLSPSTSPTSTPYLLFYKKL
Sequence of Cytochrome P450 1A2 (Homo sapiens) (P05177 whole entry, looked up): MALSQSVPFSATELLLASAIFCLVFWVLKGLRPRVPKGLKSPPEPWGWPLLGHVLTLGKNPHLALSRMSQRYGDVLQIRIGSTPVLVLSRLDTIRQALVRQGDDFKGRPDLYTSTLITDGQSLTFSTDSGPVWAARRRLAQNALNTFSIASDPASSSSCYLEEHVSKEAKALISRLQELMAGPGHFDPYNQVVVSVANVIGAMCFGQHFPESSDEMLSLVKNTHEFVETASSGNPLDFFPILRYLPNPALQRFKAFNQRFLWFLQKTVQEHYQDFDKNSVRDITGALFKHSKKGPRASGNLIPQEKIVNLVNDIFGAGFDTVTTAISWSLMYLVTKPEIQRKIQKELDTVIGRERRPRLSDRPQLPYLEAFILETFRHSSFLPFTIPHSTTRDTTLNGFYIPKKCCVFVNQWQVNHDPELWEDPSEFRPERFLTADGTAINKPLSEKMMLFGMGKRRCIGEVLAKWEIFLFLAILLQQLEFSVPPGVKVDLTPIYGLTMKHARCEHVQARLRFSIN
Sequence of Lysosomal acid glucosylceramidase (Homo sapiens) (P04062 whole entry, looked up): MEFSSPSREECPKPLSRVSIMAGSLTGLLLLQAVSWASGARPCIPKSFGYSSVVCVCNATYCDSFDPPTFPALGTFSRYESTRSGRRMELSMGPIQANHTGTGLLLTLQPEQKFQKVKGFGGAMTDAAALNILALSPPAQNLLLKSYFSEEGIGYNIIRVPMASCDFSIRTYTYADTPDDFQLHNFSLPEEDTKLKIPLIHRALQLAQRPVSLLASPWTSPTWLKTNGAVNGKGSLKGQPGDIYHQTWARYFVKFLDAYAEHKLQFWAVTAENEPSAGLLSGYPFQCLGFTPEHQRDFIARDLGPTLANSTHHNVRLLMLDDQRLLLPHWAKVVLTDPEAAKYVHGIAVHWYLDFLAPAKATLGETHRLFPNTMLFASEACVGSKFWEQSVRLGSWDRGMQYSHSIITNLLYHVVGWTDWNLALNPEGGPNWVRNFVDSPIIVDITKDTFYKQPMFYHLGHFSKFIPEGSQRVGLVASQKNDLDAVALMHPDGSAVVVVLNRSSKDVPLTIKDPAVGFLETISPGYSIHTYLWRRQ
Sequence of Dual specificity protein kinase CLK4 (Homo sapiens) (Q9HAZ1 whole entry, looked up): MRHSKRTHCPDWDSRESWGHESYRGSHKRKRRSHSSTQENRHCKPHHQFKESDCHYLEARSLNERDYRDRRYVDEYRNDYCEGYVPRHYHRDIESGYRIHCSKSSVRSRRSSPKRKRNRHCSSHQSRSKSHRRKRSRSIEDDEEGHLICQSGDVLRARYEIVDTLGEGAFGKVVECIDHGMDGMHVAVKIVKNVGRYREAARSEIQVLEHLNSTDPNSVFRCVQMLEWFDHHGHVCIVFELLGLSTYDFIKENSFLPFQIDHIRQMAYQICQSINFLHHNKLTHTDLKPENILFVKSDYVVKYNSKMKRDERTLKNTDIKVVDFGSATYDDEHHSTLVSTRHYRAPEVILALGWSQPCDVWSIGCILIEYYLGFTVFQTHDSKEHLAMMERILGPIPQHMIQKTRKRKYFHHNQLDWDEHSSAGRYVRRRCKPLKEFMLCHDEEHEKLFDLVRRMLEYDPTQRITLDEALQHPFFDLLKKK
Sequence of Glucocorticoid receptor (Homo sapiens) (P04150 whole entry, looked up, the tested form may be a part): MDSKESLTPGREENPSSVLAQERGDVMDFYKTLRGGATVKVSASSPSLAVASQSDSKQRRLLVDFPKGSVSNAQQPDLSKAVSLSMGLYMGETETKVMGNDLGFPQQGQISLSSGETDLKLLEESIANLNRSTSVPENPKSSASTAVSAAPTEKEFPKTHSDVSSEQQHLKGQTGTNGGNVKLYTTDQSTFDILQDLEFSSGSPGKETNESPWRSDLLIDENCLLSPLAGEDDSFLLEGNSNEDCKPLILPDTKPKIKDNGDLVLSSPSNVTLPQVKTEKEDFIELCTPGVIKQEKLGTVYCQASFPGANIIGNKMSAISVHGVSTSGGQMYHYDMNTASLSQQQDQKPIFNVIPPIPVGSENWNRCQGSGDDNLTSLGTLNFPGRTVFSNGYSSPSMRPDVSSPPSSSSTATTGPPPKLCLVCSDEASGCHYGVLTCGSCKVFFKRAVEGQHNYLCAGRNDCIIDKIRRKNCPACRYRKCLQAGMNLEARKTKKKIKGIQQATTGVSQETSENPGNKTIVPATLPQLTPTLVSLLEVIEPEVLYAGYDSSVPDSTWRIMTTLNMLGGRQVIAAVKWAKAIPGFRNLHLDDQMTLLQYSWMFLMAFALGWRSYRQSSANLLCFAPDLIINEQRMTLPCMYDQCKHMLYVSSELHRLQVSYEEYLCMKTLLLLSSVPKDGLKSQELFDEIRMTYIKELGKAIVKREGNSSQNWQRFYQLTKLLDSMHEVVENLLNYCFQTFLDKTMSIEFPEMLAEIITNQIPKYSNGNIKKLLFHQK
Sequence of 3',5'-cyclic-AMP phosphodiesterase 4B (Homo sapiens) (Q07343 whole entry, looked up): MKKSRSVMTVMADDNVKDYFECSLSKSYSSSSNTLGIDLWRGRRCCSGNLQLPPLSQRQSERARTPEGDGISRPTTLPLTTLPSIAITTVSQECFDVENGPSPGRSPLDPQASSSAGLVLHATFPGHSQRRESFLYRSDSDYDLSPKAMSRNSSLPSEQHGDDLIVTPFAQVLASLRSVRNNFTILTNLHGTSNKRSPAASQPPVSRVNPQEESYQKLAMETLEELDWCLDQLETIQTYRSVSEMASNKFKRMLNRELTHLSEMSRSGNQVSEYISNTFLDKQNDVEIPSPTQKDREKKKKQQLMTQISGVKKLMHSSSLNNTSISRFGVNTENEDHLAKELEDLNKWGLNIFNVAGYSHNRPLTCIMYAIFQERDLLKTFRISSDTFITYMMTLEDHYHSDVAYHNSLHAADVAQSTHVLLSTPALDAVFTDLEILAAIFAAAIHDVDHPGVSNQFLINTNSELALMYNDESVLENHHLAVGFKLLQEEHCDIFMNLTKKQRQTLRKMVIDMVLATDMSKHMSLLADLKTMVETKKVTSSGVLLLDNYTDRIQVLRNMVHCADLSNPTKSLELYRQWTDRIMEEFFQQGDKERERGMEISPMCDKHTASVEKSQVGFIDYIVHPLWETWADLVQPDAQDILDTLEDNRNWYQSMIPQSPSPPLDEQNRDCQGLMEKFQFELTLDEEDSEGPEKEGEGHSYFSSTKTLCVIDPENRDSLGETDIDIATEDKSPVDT
Sequence of Cytochrome P450 2C19 (Homo sapiens) (P33261 whole entry, looked up): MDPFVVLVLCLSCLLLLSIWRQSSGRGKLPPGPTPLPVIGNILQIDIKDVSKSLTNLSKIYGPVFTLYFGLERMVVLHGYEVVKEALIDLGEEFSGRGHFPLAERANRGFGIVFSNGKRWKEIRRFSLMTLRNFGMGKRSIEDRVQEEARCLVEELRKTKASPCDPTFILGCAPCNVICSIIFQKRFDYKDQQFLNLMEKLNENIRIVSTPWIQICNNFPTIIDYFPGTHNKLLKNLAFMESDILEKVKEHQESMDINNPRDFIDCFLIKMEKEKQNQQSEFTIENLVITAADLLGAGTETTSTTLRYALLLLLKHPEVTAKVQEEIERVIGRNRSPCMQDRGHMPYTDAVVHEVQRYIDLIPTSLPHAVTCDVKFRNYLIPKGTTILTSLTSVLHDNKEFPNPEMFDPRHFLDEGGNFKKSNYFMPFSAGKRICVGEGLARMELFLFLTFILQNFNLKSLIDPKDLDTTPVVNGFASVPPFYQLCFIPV

N#CCCn1c(=O)c(-c2cccc(C#N)c2)nc2cnc(Oc3cccc(Cl)c3)nc21
inactive: Potency [1] > 11.4 µM | activity change, negative = inhibition [2] -14.2% | activity change, negative = inhibition [3] -6.45% | outcome [4] | Potency [5] > 9.22 µM | Potency [6] > 46 µM | Potency [7] | Potency [8] | Potency [9] | Potency [10] | Potency [11]

CN(Cc1ccco1)c1nc(-c2ccccc2C(F)(F)F)nc2ccccc12
inactive: activity change, negative = inhibition [2] 23.8% | outcome [4] | Potency [5] > 46 µM | Potency [6] > 46 µM | Potency [7] | outcome [13] | Potency [16]
active: Potency [12] 2 µM | Potency [14] 7.94 µM | Potency [15] 7.94 µM | Potency [9] 20 µM | Potency [10] 28.2 µM | Potency [11] 28.2 µM

COc1cccc(Nc2ncc3ncc(=O)n(CCC#N)c3n2)c1
active: Potency [9] 6.31 µM | Potency [10] 3.55 µM
inactive: activity change, negative = inhibition [2] -26.1% | activity change, negative = inhibition [3] -0.673% | outcome [4] | Potency [6] > 46 µM | Potency [7] | Potency [8] | outcome [13] | Potency [11]

N#Cc1cccc(-c2ccc3ncnc(NCc4cccs4)c3c2)c1
inactive: Potency [1] > 11.4 µM | outcome [4] | Potency [5] > 46 µM | Potency [6] > 46 µM | Potency [7] | Potency [8]
active: Potency [12] 0.1 µM | Potency [17] 3.16 µM | Potency [9] 10 µM | Potency [10] 8.91 µM | Potency [11] 22.4 µM

COc1cccc(-c2ccc3ncnc(NCc4cnc(C)cn4)c3c2)c1
inactive: activity change, negative = inhibition [3] 27.1% | outcome [4] | Potency [8] | outcome [13] | activation [18] -8.99%
active: Potency [12] 2.51 µM | Potency [17] 7.94 µM | Potency [9] 3.16 µM | Potency [10] 2.51 µM | Potency [16] 1.41 µM

O=c1c(CCc2ccccc2)nc2cnc(Nc3ccccc3)nc2n1C[C@H]1CCCO1
inactive: activity change, negative = inhibition [2] 16.4% | outcome [4] | Potency [5] > 9.22 µM | Potency [7] | Potency [9] | Potency [10] | Potency [16] | Potency [11]

Cc1cccc(CNc2ncncc2-c2ccccc2CN(C)C)c1
inactive: activity change, negative = inhibition [2] 1.18% | Potency [5] > 46 µM | Potency [6] > 46 µM | Potency [7] | Potency [8] | Potency [9] | Potency [10] | Potency [16] | Potency [11]

COc1cccc(-c2nc(NCc3cccnc3)c3ccccc3n2)c1
active: Potency [12] 0.158 µM | Potency [17] 2 µM | Potency [9] 25.1 µM | Potency [10] 17.8 µM
inactive: Potency [1] > 11.4 µM | activity change, negative = inhibition [2] -1.11% | activity change, negative = inhibition [3] 27.1% | outcome [4] | Potency [5] > 46 µM | Potency [6] > 46 µM | Potency [7] | outcome [13] | activation [18] -25.6%

O=c1c(-c2ccccc2)nc2cnc(Oc3ccccc3)nc2n1C[C@H]1CCCO1
inactive: Potency [1] > 11.4 µM | activity change, negative = inhibition [2] 180% | activity change, negative = inhibition [3] 4.49% | outcome [4] | Potency [5] > 9.22 µM | Potency [6] > 46 µM | Potency [7] | Potency [8] | Potency [9] | Potency [10]

COCCn1c(=O)c(-c2cccs2)nc2cnc(Oc3ccccc3)nc21
inactive: Potency [1] > 11.4 µM | activity change, negative = inhibition [2] 16.7% | Potency [5] > 9.22 µM | Potency [6] > 46 µM | Potency [8] | outcome [13] | Potency [9] | Potency [10] | Potency [11]
active: Potency [12] 2 µM | Potency [18] 3.16 µM

Clc1ccccc1-c1nc(Nc2ccncc2)c2ccccc2n1
active: Potency [17] 3.98 µM | Potency [15] 5.01 µM | Potency [9] 7.94 µM | Potency [10] 7.94 µM | Potency [16] 10 µM
inactive: activity change, negative = inhibition [2] -2.96% | activity change, negative = inhibition [3] 8.97% | outcome [4] | Potency [6] > 46 µM | Potency [7] | outcome [13]
